Measured values: the supplement of paper PMC13172266
Structures can show the parent of a compound that is named as a salt.

Key:
Experiment in all cases: cell proliferation relative to vehicle (% of vehicle); higher = less growth inhibition
Conditions in all cases: 72 h
[1] = system: U2932 TK216-resistant clone 2
In short: (§1)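 A library of 348 targeted inhibitors was screened against the ABC-DLBCL cell line U2932, using parental cells and two clones made resistant to an ETS-targeting agent through repeated exposure over almost a year. The cells were cultured at 37°C and 5% CO2 in medium containing 10% FBS and treated at 500 nM or 50 nM for 72 h, after which MTT was added for 4 h, stopped with 25% SDS, and absorbance was read on a Cytation 3. Proliferation is given as the percentage of proliferating cells relative to the vehicle, DMSO.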

[2] = system: U2932 TK216-resistant clone 3
In short: as §1

U2932 parental = system: U2932 parental
In short: as §1

Row | SMILES | cell proliferation ([1]; 50 nM) | cell proliferation ([1]; 500 nM) | cell proliferation ([2]; 50 nM) | cell proliferation ([2]; 500 nM) | cell proliferation (U2932 parental; 50 nM) | cell proliferation (U2932 parental; 500 nM)
1 | O=c1sn(-c2cccc3ccccc23)c(=O)n1Cc1ccccc1 [Tideglusib] | 94 | 106 | 103 | 101 | 89.3 | 93.1
2 | C=CC(=O)N1C/C(=C\c2ccc([N+](=O)[O-])cc2)C(=O)/C(=C/c2ccc([N+](=O)[O-])cc2)C1 | 31.4 | -1.71 | 30.7 | -2.43 | 34.3 | 1.03
3 | O=C(O)C1(C(=O)O)CCC1.[NH2-].[NH2-].[Pt+2] [Carboplatin] | 99.7 | 104 | 90.2 | 99.1 | 104 | 95.3
4 | COc1cc([C@@H]2c3cc4c(cc3[C@@H](O[C@@H]3O[C@@H]5CO[C@@H](c6cccs6)O[C@H]5[C@H](O)[C@H]3O)[C@H]3COC(=O)[C@H]23)OCO4)cc(OC)c1O [Teniposide] | 59 | 8.54 | 83 | 19.8 | 67.7 | 16.8
5 | CCn1c2ccccc2c2cc(Nc3ccnc(NCCCN4CCOCC4)n3)ccc21 | 85.4 | 91 | 74.8 | 88.1 | 83.6 | 91.7
6 | Nc1nc(N)c2nc(-c3cccc(O)c3)c(-c3cccc(O)c3)nc2n1 | 103 | 100 | 110 | 96.6 | 99 | 99.2
7 | Cc1[nH]c(/C=C2\C(=O)Nc3ccc(S(=O)(=O)Cc4c(Cl)cccc4Cl)cc32)c(C)c1C(=O)N1CCC[C@@H]1CN1CCCC1 | 108 | 92.4 | 103 | 90.5 | 102 | 96.8
8 | CN(C)CCOc1ccc(-c2nc(-c3ccncc3)c(-c3ccc4c(c3)CC/C4=N\O)[nH]2)cc1 | 93.3 | 89.5 | 96.6 | 97.4 | 93.3 | 94.8
9 | Cc1cc([C@@H](C)Nc2ccccc2C(=O)O)c2nc(N3CCOCC3)cc(=O)n2c1 | 107 | 95 | 103 | 95.3 | 99.9 | 101
10 | CC(C)N(CCCNC(=O)Nc1ccc(C(C)(C)C)cc1)C[C@H]1O[C@@H](n2cc(Br)c3c(N)ncnc32)[C@H](O)[C@@H]1O | 108 | 100 | 105 | 96.1 | 96.7 | 100
11 | CCO[C@@H]1OC(=O)C[C@@H]1NC(=O)[C@@H]1CCCN1C(=O)[C@@H](NC(=O)c1ccc(N)c(Cl)c1)C(C)(C)C | 105 | 105 | 101 | 102 | 95.4 | 98.2
12 | O=C1c2c(O)ccc(O)c2C(=O)c2c(NCCNCCO)ccc(NCCNCCO)c21 [Mitoxantrone HCl] | 9.19 | 5.75 | 14.8 | 10.6 | 16.4 | 7.06
13 | CN1CCC(CNc2ccc3ncc(-c4cccc(OC(F)(F)F)c4)n3n2)CC1 [SGI-1776 free base] | 103 | 86.7 | 105 | 82.4 | 95.5 | 94.1
14 | CC(C)(C(=O)NCC(F)(F)C(F)(F)F)C(=O)N[C@@H]1C(=O)Nc2ccccc2-c2ccccc21 | 105 | 109 | 105 | 100 | 98.7 | 86.5
15 | N#C/C(=C(/N)Sc1ccc(N)cc1)c1ccccc1C(F)(F)F | 102 | 98 | 90.8 | 92.8 | 104 | 99.2
16 | Clc1ccc(Nc2nnc(Cc3ccncc3)c3ccccc23)cc1 [Vatalanib (PTK787) 2HCl] | 109 | 99.8 | 108 | 113 | 93.1 | 102
17 | Nc1ncn([C@H]2C[C@H](O)[C@@H](CO)O2)c(=O)n1 [Decitabine] | 72.5 | 59.1 | 92.9 | 78.3 | 85.1 | 73.1
18 | Cc1c(CN2CCN(C(=O)[C@H](C)O)CC2)sc2c(N3CCOCC3)nc(-c3cnc(N)nc3)nc12 | 79.4 | 32 | 82.1 | 40.6 | 85 | 33.4
19 | Cc1nnc(C(C)C)n1C1C[C@H]2CC[C@@H](C1)N2CC[C@H](NC(=O)C1CCC(F)(F)CC1)c1ccccc1 (stereo in doubt) [Maraviroc] | 107 | 99.6 | 96 | 101 | 88 | 89.6
20 | Cc1cccc(-c2[nH]c(CNc3ccccc3F)nc2-c2ccc3ncnn3c2)n1 | 106 | 102 | 99.6 | 106 | 104 | 98.6
21 | O=C(O)c1ccc(Nc2ncc3c(n2)-c2ccc(Cl)cc2C(c2c(F)cccc2F)=NC3)cc1 | 104 | 80.2 | 112 | 86.2 | 99.6 | 65.5
22 | C[C@H]1c2cccc(O)c2C(=O)C2=C(O)[C@]3(O)C(=O)C(C(N)=O)=C(O)[C@@H](N(C)C)[C@@H]3[C@@H](O)[C@@H]21 [Doxycycline Hyclate] | 104 | 105 | 102 | 102 | 106 | 105
23 | NC(=O)c1ncn([C@@H]2O[C@H](CO)[C@@H](O)[C@H]2O)c1O [Mizoribine] | 104 | 108 | 100 | 99.7 | 104 | 102
